Data: PubChem BioAssay (NCATS)
Inconclusive results are not listed. Activity calls are given as the source filed them. The call rests on the fitted dose curve; in most records, active means well fitted curve in the direction sought with a large enough effect; inconclusive means small, poorly fitted or top-dose-only effect, or another doubt; inactive means no such curve, though single readings can be large; an effect the other way counts as inactive or inconclusive.

target: Aldehyde dehydrogenase, mitochondrial (Homo sapiens) (UniProt P05091); test: qHTS for Inhibitors of the Aldehyde Dehydrogenase Family (ALDH2) Primary screen (AID 2061308); details: ALDH2 enzyme inhibition qHTS, 1536-well; series mostly up to 56 µM; activity change, negative = inhibition: at the top concentration;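 further: plate controls were vehicle for no effect and reference inhibitor for full effect; nearly all actives have a fitted effect of over 55% in size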

Compound | activity change, negative = inhibition | Potency
C[C@@H]1O[C@@H](O[C@H]2C[C@@H](O)[C@]3(CO)[C@H]4[C@H](O)C[C@]5(C)[C@@H](C6=CC(=O)OC6)CC[C@]5(O)[C@@H]4CC[C@]3(O)C2)[C@H](O)[C@H](O)[C@H]1O | 1.53% [at 28 µM] (inactive) | –
CC(NC(C)(C)C)C(=O)c1cccc(Cl)c1 (configuration not stated) | 2.37% (inactive) | –
CC(C)N(CCC(C(N)=O)(c1ccccc1)c1ccccn1)C(C)C (configuration not stated) | -4.52% (inactive) | –
O=c1[nH]c2ccccc2n1C1CCN(CCCC(c2ccc(F)cc2)c2ccc(F)cc2)CC1 | – | inactive

target: Retinaldehyde dehydrogenase 3 (Homo sapiens) (UniProt P47895); test: qHTS for Inhibitors of the Aldehyde Dehydrogenase Family (ALDH1A3) Validation screen (AID 2061312); details: ALDH1A3 enzyme inhibition qHTS validation, fluorescence; series mostly up to 42.4 µM; activity change, negative = inhibition: at the top concentration; further: on the % scale 0 is the no-effect control and ±100 the full control effect; nearly all actives have a fitted effect of over 45% in size

Compound | activity change, negative = inhibition | Potency
CC(N)Cc1c[nH]c2ccc(O)cc12 (configuration not stated) | -11.8% (inactive) | –
NCC(O)c1cc(O)c(O)cc1F (configuration not stated) | -25.4% (inactive) | –
Cc1cccc(C)c1NC1=NCCCS1 | 23.4% (inactive) | –
CC(Cc1ccc(OCC(=O)O)cc1)NCC(O)c1cccc(Cl)c1 (configuration not stated) | 4.03% (inactive) | –
CC(Cc1ccc(O)cc1)NCC(O)c1cc(O)cc(O)c1 (configuration not stated) | -10.9% (inactive) | –
C[C@@H]1O[C@@H](O[C@H]2C[C@@H](O)[C@]3(CO)[C@H]4[C@H](O)C[C@]5(C)[C@@H](C6=CC(=O)OC6)CC[C@]5(O)[C@@H]4CC[C@]3(O)C2)[C@H](O)[C@H](O)[C@H]1O | – | inactive
NC(=O)CN1CCCC1=O | 3.56% (inactive) | –
C[N+]1(C)CCc2cc3c(cc2[C@H]1[C@@H]1OC(=O)c2c1ccc1c2OCO1)OCO3 | 9.53% (inactive) | –
CC(NC(C)(C)C)C(=O)c1cccc(Cl)c1 (configuration not stated) | – | inactive
Cc1c2ccncc2c(C)c2c1[nH]c1ccccc12 | 18.8% (inactive) | –
CNc1ccc2oc(C[C@H]3O[C@@]4(CC[C@H]3C)O[C@H]([C@H](C)C(=O)c3ccc[nH]3)[C@H](C)C[C@H]4C)nc2c1C(=O)O | 1.96% (inactive) | –
CC(C)N(CCC(C(N)=O)(c1ccccc1)c1ccccn1)C(C)C (configuration not stated) | – | inactive
O=c1[nH]c2ccccc2n1C1CCN(CCCC(c2ccc(F)cc2)c2ccc(F)cc2)CC1 | 11.1% (inactive) | –
O=C1/C(=C/c2ccccc2)C[C@@]2(O)[C@H]3Cc4ccc(O)c5c4[C@@]2(CCN3CC2CC2)[C@H]1O5 | -2.98% (inactive) | –
CCCN1CCC[C@@H](c2cccc(O)c2)C1 | 12.6% (inactive) | –
C=CCN1CCC23c4c5ccc(O)c4O[C@H]2C(=O)CC[C@@]3(O)C1C5 (some centres not stated) | -15.3% (inactive) | –
CCCCCCCCCCCCCC(=O)O[C@@H]1[C@@H](C)[C@@]2(O)[C@@H](C=C(CO)C[C@@]3(O)C(=O)C(C)=C[C@@H]23)C2C(C)(C)[C@@]21OC(C)=O (some centres not stated) | -7.91% (inactive) | –
NCCCP(=O)(O)O | -1.21% (inactive) | –

target: Retinaldehyde dehydrogenase 3 (Homo sapiens) (UniProt P47895); test: qHTS for Inhibitors of the Aldehyde Dehydrogenase Family (ALDH1A3) Primary screen (AID 2061315); details: ALDH inhibition qHTS; series mostly up to 56 µM; activity change, negative = inhibition: at the top concentration;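 further: plate controls were DMSO vehicle for no effect and reference inhibitor for full effect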

Compound | activity change, negative = inhibition | Potency
C[C@@H]1O[C@@H](O[C@H]2C[C@@H](O)[C@]3(CO)[C@H]4[C@H](O)C[C@]5(C)[C@@H](C6=CC(=O)OC6)CC[C@]5(O)[C@@H]4CC[C@]3(O)C2)[C@H](O)[C@H](O)[C@H]1O | -1.68% [at 28 µM] (inactive) | –
CC(NC(C)(C)C)C(=O)c1cccc(Cl)c1 (configuration not stated) | -2.62% (inactive) | –
CC(C)N(CCC(C(N)=O)(c1ccccc1)c1ccccn1)C(C)C (configuration not stated) | -8.97% (inactive) | –
O=c1[nH]c2ccccc2n1C1CCN(CCCC(c2ccc(F)cc2)c2ccc(F)cc2)CC1 | – | inactive

tested on: not listed separately; test: BET inhibitor-based combinations targeting novel dependencies in MECOM-rearranged (r) AML: SET-2 cell line (AID 2202231); details: SET-2 AML cells viability, CellTiter-Glo luminescence, 48 h; viability: hits give low values, concentration not given here; further: nearly all actives have a fitted effect of over 35% in size; further: potency means the concentration at half of the fitted maximal effect;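 on viability: plate controls were DMSO treated cells for no effect and wells without cells for full effect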
How it was run: (§1)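 Viability of cells (500 per well) is scored by luminescent CellTiter-Glo at 48 hr post-dosing. Eleven-point titrations are normalized to DMSO and empty controls and reduced to AUC values.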

Compound | viability | Potency
O=C1CC[C@@]2(O)[C@H]3Cc4ccc(O)c5c4[C@@]2(CCN3CC2CC2)[C@H]1O5 | 123% (inactive) | –
C[C@@H]1O[C@@H](O[C@H]2C[C@@H](O)[C@]3(CO)[C@H]4[C@H](O)C[C@]5(C)[C@@H](C6=CC(=O)OC6)CC[C@]5(O)[C@@H]4CC[C@]3(O)C2)[C@H](O)[C@H](O)[C@H]1O | – | 74.2 nM (active)
N=c1c2c(-c3ccccc3)c(-c3ccccc3)n(Cc3ccccc3)c2ncn1C1CCC(O)CC1 (configuration not stated) | – | 1320 nM (active)
COc1cccc2c1C(=O)c1c(O)c3c(c(O)c1C2=O)C[C@@](O)(C(=O)CO)CC3OC1CC(N2CCOC(OC)C2)C(O)C(C)O1 (some centres not stated) | – | 3.3 nM (active)
C#CC1(O)CCC2C3CCC4=CC(=O)CCC4(C)C3CCC21C (configuration not stated) | 107% (inactive) | –

tested on: not listed separately; test: BET inhibitor-based combinations targeting novel dependencies in MECOM-rearranged (r) AML: OCI-AML3 cell line (AID 2202232); details: CellTiter-Glo luminescence, 48 h; Potency: OCI-AML3 viability; series mostly up to 46 µM; viability (% of control): at the top concentration; further: nearly all actives have a fitted effect of over 35% in size; further: potency means the concentration at half of the fitted maximal effect;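 on viability (% of control): plate controls were DMSO vehicle wells for no effect and wells without cells for full effect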
How it was run: as §1

Compound | Potency | viability (% of control)
COC1(CS(=O)c2ccccc2)CCN(CCc2c[nH]c3ccc(F)cc23)CC1 (configuration not stated) | 14800 nM (active) | –
C[C@@H]1O[C@@H](O[C@H]2C[C@@H](O)[C@]3(CO)[C@H]4[C@H](O)C[C@]5(C)[C@@H](C6=CC(=O)OC6)CC[C@]5(O)[C@@H]4CC[C@]3(O)C2)[C@H](O)[C@H](O)[C@H]1O | 66.1 nM (active) | –
Cc1sc2c(c1C)C(c1ccc(Cl)cc1)=NC(CC(N)=O)c1nnc(C)n1-2 (configuration not stated) | 93.4 nM (active) | –
O=S(=O)(CC1CS1)c1ccc(Oc2ccccc2)cc1 (configuration not stated) | 16600 nM (active) | –
CC1=C(O)C(=O)C=C2C1=CC=C1[C@@]2(C)CC[C@@]2(C)[C@@H]3C[C@](C)(C(=O)O)CC[C@]3(C)CC[C@]12C | 742 nM (active) | –
C[C@]12CC[C@H]3[C@@H](CCC4=CC(=O)CC[C@@]43C)[C@H]1CC[C@H]2OC(=O)CCC1CCCC1 | – | 88.9% (inactive)

tested on: not listed separately; test: BET inhibitor-based combinations targeting novel dependencies in MECOM-rearranged (r) AML: MV-4-11 cell line (AID 2202233); details: MV-4-11 AML viability, CellTiter-Glo luminescence, 48 h; series mostly up to 46 µM; viability, % of control: at the top concentration; further: nearly all actives have a fitted effect of over 45% in size; further: potency means the concentration at half of the fitted maximal effect;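 on viability, % of control: plate controls were DMSO for no effect and blank wells for full effect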
How it was run: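 Using pin-tool transfer, drugs were added in 11 doses to cells (500/well), incubated 48 hr, and assessed with CellTiter-Glo. Z-AUC is a mean-centring transformation applied separately to each screened line.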

Compound | Potency | viability, % of control
C[C@@H]1O[C@@H](O[C@H]2C[C@@H](O)[C@]3(CO)[C@H]4[C@H](O)C[C@]5(C)[C@@H](C6=CC(=O)OC6)CC[C@]5(O)[C@@H]4CC[C@]3(O)C2)[C@H](O)[C@H](O)[C@H]1O | 118 nM (active) | –
Cc1sc2c(c1C)C(c1ccc(Cl)cc1)=NC(CC(N)=O)c1nnc(C)n1-2 (configuration not stated) | 66.1 nM (active) | –
O=S(=O)(CC1CS1)c1ccc(Oc2ccccc2)cc1 (configuration not stated) | 11800 nM (active) | –
CC(NC(C)(C)C)C(=O)c1cccc(Cl)c1 (configuration not stated) | – | 123% (inactive)
N[C@@H](Cc1ccc(N(CCCl)CCCl)cc1)C(=O)O | 1480 nM (active) | –
CC1=C(O)C(=O)C=C2C1=CC=C1[C@@]2(C)CC[C@@]2(C)[C@@H]3C[C@](C)(C(=O)O)CC[C@]3(C)CC[C@]12C | 662 nM (active) | –
CCCCCC[C@H]1C(=O)O[C@H](C)[C@H](NC(=O)c2cccc(NC=O)c2O)C(=O)O[C@@H](C)[C@@H]1OC(=O)CC(C)C | 1320 nM (active) | –
C[C@]12CC[C@H]3[C@@H](CCC4=CC(=O)CC[C@@]43C)[C@H]1CC[C@H]2OC(=O)CCC1CCCC1 | – | 97.5% (inactive)
COc1ccc(C(=O)c2c(C)n(CCN3CCOCC3)c3cc(I)ccc23)cc1 | 8330 nM (active) | –
C[C@](O)(COc1ccc(C#N)cc1)C(=O)Nc1ccc(C#N)c(C(F)(F)F)c1 | – | 74.6% (inactive)
